Hit rate of the full screen: of about 69,000 compounds, about 420 (0.61%) showed an effect of 50% or more. Many of the other results were omitted from the sample, so strong results are more common in it than they were.
target: T1, Histidine--tRNA ligase (Leishmania infantum) (UniProt A4I591); assay: Leishmania infantum Histidine tRNA synthetase (LdHisRS); assay type: functional; design: scale not given: in the data most compounds retested in dose-response had high values; settings: 30 µM
T1 sequence (whole entry): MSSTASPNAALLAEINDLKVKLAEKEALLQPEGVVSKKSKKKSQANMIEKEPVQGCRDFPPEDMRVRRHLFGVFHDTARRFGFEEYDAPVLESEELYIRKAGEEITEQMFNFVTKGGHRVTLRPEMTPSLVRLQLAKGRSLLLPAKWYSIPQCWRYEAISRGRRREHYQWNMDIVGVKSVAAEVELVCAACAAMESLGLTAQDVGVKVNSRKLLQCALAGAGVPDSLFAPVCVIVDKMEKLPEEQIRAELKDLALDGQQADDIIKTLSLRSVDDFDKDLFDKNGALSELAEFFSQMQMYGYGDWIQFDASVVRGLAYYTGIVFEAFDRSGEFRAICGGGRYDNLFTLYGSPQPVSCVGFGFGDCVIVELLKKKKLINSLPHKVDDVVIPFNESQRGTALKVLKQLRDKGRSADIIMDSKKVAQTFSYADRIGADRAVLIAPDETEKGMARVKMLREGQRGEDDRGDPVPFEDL

Row | SMILES | Percent Effect [%]
1 | COCC(C)NC(=O)c1cncc(Br)c1 (centres undefined) | 19.2
2 | Cc1ccoc1C(=O)N1CC[C@@H]2O[C@@H](C)C[C@H]2C1 | 12.3
3 | O=C(O)C1c2nc[nH]c2CCN1Cc1ccc(-c2ccccc2)s1 (centres undefined) | 28.8
4 | c1ccc(COC[C@H]2CC[C@H]3[C@H](CCN3Cc3ccccn3)O2)nc1 | 10
5 | O=C(NCC1CCCO1)c1nc2c(s1)CCCN2Cc1ccccc1 (centres undefined) | 45.8
6 | COC[C@@]12CC[C@@H](N3CCOCC3)C[C@H]1CCN(c1ncccc1Cl)C2 | 22.9
7 | O=C1CC(c2ccc(C(=O)O)cc2)c2ncn(-c3cccnc3)c2N1 (centres undefined) | 30
8 | CS(=O)(=O)NC[C@]12COC[C@H]1CN(C(=O)c1cnccn1)C2 | -2.65
9 | c1cnc(N2CCO[C@H]3[C@H](OCC4CC4)CC[C@@H]32)nc1 | 8.11
10 | COC[C@@]12CCO[C@@H]1CCN(C(=O)CCc1ccccc1Cl)C2 | 12.9
11 | Cn1nc2c(cc1=O)CN(Cc1nc(-c3ccco3)no1)CC2 | 91.4
12 | O=C1N(Cc2ccccn2)C[C@H]2CN(S(=O)(=O)c3ccccc3)CCN12 | 24.3
13 | Cc1occc1C(=O)N1C[C@@H]2[C@@H](C1)OCC(=O)N2Cc1cccnc1 | 11.5
14 | CCCS(=O)(=O)C(C)C(=O)Nc1ccc2oc(C3CC3)nc2c1 (centres undefined) | 26.8
15 | O=C(c1ccc(F)cc1)N1C[C@H]2CCC[C@@]2(COCc2ccncc2)C1 | 18.6
16 | CN1[C@H](CN2CCCC2)C[C@@H]2CN(C(=O)c3ccsc3)CC[C@@H]21 | 0.917
17 | COCC1(CNC(=O)[C@@]23CNC[C@@H]2CN(C2CCCC2)C3)CC1 | 12.8
18 | Cc1cccc(S(=O)(=O)N2C[C@H]3C[C@H](C(=O)NCC(C)C)[C@@H](C2)O3)c1 | 12
19 | Cc1nnc(NCc2ccccc2Cl)c(C#N)c1C | 52.3
20 | O=C(c1ccnnc1)N1C[C@@H](OCC2CCOCC2)[C@H]2OCCC[C@H]21 | 11.8
21 | O=C(c1ccc(F)cc1)N1C[C@@H]2CCN(c3cccnc3)C[C@@H]2C1 | 20.6
22 | Cc1ccc(S(=O)(=O)N[C@H](CO)C(C)C)cc1N(C)C | 53
23 | Cc1ccoc1C(=O)N1C[C@H](OCC2CC2)[C@H]2OCCC[C@H]21 | 2.65

Row | SMILES | Percent Effect [%]
24 | CCCc1nc(CN2CCOC(CNc3cccnn3)C2)cs1 (centres undefined) | 69
25 | CS(=O)(=O)NC1CCN(C(=O)NCC2CCCO2)CC1 (centres undefined) | 11
26 | CC(C)CNC(=O)N1C[C@H]2C[C@H](C(=O)NCc3ccccc3)[C@@H](C1)O2 | 14.6
27 | FC1(F)CCN(Cc2ccncc2)CC12CCN(c1cccnc1)C2 (centres undefined) | 19.1
28 | CNC(=O)[C@@H]1[C@@H](c2ccccc2)CN2CCN(Cc3cccs3)C[C@H]12 | 6.12
29 | Cc1nc2ccc(C(=O)N3CCn4c(C)nnc4C3)cc2nc1C | 21
30 | Cc1c(CN2CCOCC2)c(O)n(CCO)c(=O)c1C#N | 47.4
31 | Cc1cc(CC(C)Nc2nc(-c3cccnc3)nc3c2CNC3)[nH]n1 (centres undefined) | 22.9
32 | O=C(Nc1c(N2CCCC2)cccc1N1CCCC1)c1ccccn1 | 84.6
33 | O=C(NC1CC1)[C@@H]1C[C@@H]2CCN(Cc3ccccc3)C[C@H]2O1 | 23
34 | CC(C)(C)n1ncc2c1NC(=O)CC2c1c(F)cccc1F (centres undefined) | 26
35 | O=C(c1ccsc1)N1C[C@@H]2CCN(C(=O)c3cccc(F)c3)[C@@H]2C1 | 11.7
36 | CC(=O)N1CC[C@H]2OCC[C@@H](C(=O)NCc3ccco3)[C@@H]2C1 | 10.1
37 | Cn1cccc(NC(=O)N2CCC(CSc3ccccc3)C2)c1=O (centres undefined) | 78.1
38 | Cn1cc(CNc2cnn(CC3CCCO3)c2)c(-c2ccncc2)n1 (centres undefined) | 30.7
39 | COc1ccccc1S(=O)(=O)N1CCN(C)[C@@H]2CS(=O)(=O)C[C@@H]21 | -6.67
40 | Cc1nnc([C@@]23CCO[C@@H]2CCN(Cc2cccc4ccccc24)C3)o1 | 5.94
41 | CCc1ccc(-c2cc(C(F)(F)F)nc(N3CCC(N)CC3)n2)cc1 | 71
42 | COCCN1CCC2(CC1)CN(CCn1cccn1)C(=O)CO2 | 16.2
43 | COc1ccccc1OCCNC(=O)CN1CCc2cncnc2C1 | 20.2
44 | O=C(c1cnccn1)N1C[C@@H]2[C@@H](C1)OCC(=O)N2CC1CCCC1 | -944
45 | COC(=O)CN1N=C(C(=O)N2CCCC2)S(=O)(=O)c2ccccc21 | 12.2
46 | Cn1cc(NC(=O)c2cccc(C(F)(F)F)c2)c(=O)n(C)c1=O | 22.9

Row | SMILES | Percent Effect [%]
47 | CC(=O)N1C[C@@H]2CN(S(=O)(=O)C3CC3)CCO[C@@H]2C1 | 10
48 | Cc1ccccc1-c1ncc(CNCc2csc(C(C)C)n2)s1 | 20
49 | c1ccc(Cn2cc(CNCC3CCCN3c3cccnn3)cn2)cc1 (centres undefined) | 53
50 | CCS(=O)(=O)N1CC[C@@H]2[C@@H](CCC(=O)N2CCc2ccccc2)C1 | 9.38
51 | COCCN1C(=O)CO[C@H]2CN(Cc3cccc(OC)c3F)C[C@@H]21 | 8.25
52 | Cc1cs/c(=N/C(=O)c2csc(NCC(C)C)n2)[nH]1 | 75.3
53 | CCN(CC)C(CNC(=O)c1ccc(S(C)(=O)=O)cc1)c1ccco1 (centres undefined) | 19.2
54 | O=C(c1ccnnc1)N1C[C@H]2CN(Cc3cccc(F)c3)C(=O)[C@H]2C1 | 0.917
55 | O=C(c1ccco1)N1CCO[C@@H]2CN(CC3CC3)CC[C@@H]2C1 | 26
56 | CC(=O)N1CCO[C@@H]2CN(Cc3cccc(Cl)c3)C[C@@H]2C1 | 15.3
57 | Cc1ncc2c(n1)CN(Cc1nnc(Cc3ccccc3)o1)CC2 | 55.4
58 | CN(C)C(=O)N1CC2(CCOCC2)c2cc(NS(=O)(=O)C3CC3)ccc21 | 15.4
59 | O=C1CC(c2ccc(C(=O)O)cc2)c2ncn(-c3ccc(F)cc3)c2N1 (centres undefined) | 81.7
60 | CCn1nnc2c1C(COC)CN(Cc1cccs1)C2 (centres undefined) | 13.5
61 | CC(C)CC(=O)N1CC[C@@H]2[C@H](CC1)N(S(C)(=O)=O)CCS2(=O)=O | 19.2
62 | CNC(=O)[C@@H]1COC[C@H]2CN(C(=O)c3ccc(OC)cc3)C[C@H]21 | 8.77
63 | CCN1c2ccc(-c3cncn3CCCn3ccnc3C)cc2CC1C (centres undefined) | 48.3
64 | CN(C(=O)CN1CCc2nn(C)c(=O)cc2C1)c1nccs1 | 65.9
65 | CNc1nc2c(s1)C(c1ccc(F)cc1Cl)CC(=O)N2 (centres undefined) | 7.5
66 | COCCC(=O)N1CCN(CC2CC2)c2ccccc21 | 26.5
67 | COc1cccc2c1ccn2CC(=O)N1CCCC(C(=O)O)C1 (centres undefined) | 7.89
68 | CS(=O)(=O)N[C@@H]1COC[C@@H]2CN(Cc3ccoc3)C[C@@H]21 | 6.94
69 | Cc1nnc([C@@H]2CCO[C@@H]3CCN(C(=O)Cc4ccccn4)C[C@@H]32)o1 | 15.8
